In PubChem BioAssay (NCI):
Compounds without any hit were thinned out: in the full panel of roughly 83,000, 20% have a hit.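 Results are percent growth after 48 hours of single-concentration exposure. 100 means growth as in untreated cells, lower positive values show inhibition; negative values down to -100 show cell death.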 A number with no mark means an inactive call. Activity calls are given as the source filed them. The calls were made as follows: active = growth percent below 10; inactive = the rest.

Experiments:
Assay in all cases: NCI-60 one-dose screen, 48 h (100 = growth as untreated, 0 = no growth, -100 = all killed)
Settings in all cases: 10 µM
NCI-H23 lung = tested on: NCI-H23 lung
NCI-H226 lung = tested on: NCI-H226 lung
NCI-H322M lung = tested on: NCI-H322M lung
HOP-62 NSCLC = tested on: HOP-62 NSCLC
NCI-H460 lung = tested on: NCI-H460 lung
HOP-92 NSCLC = tested on: HOP-92 NSCLC
NCI-H522 lung = tested on: NCI-H522 lung
A549/ATCC NSCLC = tested on: A549/ATCC NSCLC
786-0 renal = tested on: 786-0 renal
COLO 205 colon = tested on: COLO 205 colon
DU-145 prostate = tested on: DU-145 prostate
K-562 leukemia = tested on: K-562 leukemia
MALME-3M melanoma = tested on: MALME-3M melanoma
MDA-MB-231 breast = tested on: MDA-MB-231 breast
RXF 393 renal = tested on: RXF 393 renal
SF-268 CNS = tested on: SF-268 CNS
SF-295 CNS = tested on: SF-295 CNS
SF-539 CNS = tested on: SF-539 CNS
UACC-257 melanoma = tested on: UACC-257 melanoma
M14 melanoma = tested on: M14 melanoma

Compound	growth (NCI-H23 lung)	growth (NCI-H226 lung)	growth (NCI-H322M lung)	growth (HOP-62 NSCLC)	growth (NCI-H460 lung)	growth (HOP-92 NSCLC)	growth (NCI-H522 lung)	growth (A549/ATCC NSCLC)	growth (786-0 renal)	growth (COLO 205 colon)	growth (DU-145 prostate) [%]	growth (K-562 leukemia)	growth (MALME-3M melanoma)	growth (MDA-MB-231 breast)	growth (RXF 393 renal)	growth (SF-268 CNS)	growth (SF-295 CNS)	growth (SF-539 CNS)	growth (UACC-257 melanoma)	growth (M14 melanoma)
COc1cc(C2C=C(c3ccc(Cl)cc3)N=C3SC(C)=CN32)cc(OC)c1OC (stereo not drawn)	93.8%	96.9%	97.3%	109%	102%	95.2%	69.9%	83.8%	89.5%	109%	99.9	91.1%	88.7%	103%	92.6%	104%	82.2%	99.1%	101%	–
CCCCn1c(=O)[nH]c(N)c(C(c2ccc(Cl)cc2)c2c(N)[nH]c(=O)n(CCCC)c2=O)c1=O	53.9%	58.7%	63.6%	59.1%	32%	54.7%	37.9%	40.2%	41%	43.9%	65.7	28.7%	68.9%	54.4%	18.7%	38.1%	35.2%	43.9%	41%	–
O=C(N/N=c1/ccoc2cccnc12)N1CCN(c2ncccn2)CC1	26.4%	37.6%	39.1%	24.5%	15.2%	64.2%	9.96% (active)	17.6%	40.4%	4.3% (active)	50.5	9.99% (active)	55.5%	40%	66.8%	37.3%	15.9%	45.3%	5.91% (active)	–
Nc1ccc(Sc2ccc3c4c2cccc4c(=O)n2c4ccccc4nc32)cc1	37.5%	40.6%	61.8%	51.2%	9.47% (active)	28.7%	60%	20.6%	37.3%	50.8%	39.3	60.3%	34%	54.4%	72.6%	59.4%	12%	48.5%	71%	–
C#Cc1ccc(-n2c(/C=C/c3cc(OC)c(OC)c(OC)c3)nc3ncccc3c2=O)cc1	73.6%	56.1%	68.3%	66.2%	72.6%	6.32% (active)	7.99% (active)	44.1%	75.9%	31.1%	45.3	25.6%	50%	58.6%	36.4%	63.3%	38%	78.8%	53.8%	71.9%
COc1cc(CSc2nc3ccc(Cl)cc3c(=O)n2Cc2ccccc2)cc(OC)c1OC	25%	47.9%	47.5%	37.7%	20.5%	71.3%	-0.0842% (active)	42.2%	43.4%	-37.8% (active)	40.8	12.9%	38.9%	38.8%	13.1%	41%	28.9%	5.82% (active)	46.5%	–
C#C[C@]1(O)CC[C@H]2[C@@H]3CC[C@H]4CC(F)(F)CC[C@]4(C)[C@H]3CC[C@@]21C	95.5%	90.4%	89%	67.5%	83.9%	93.8%	105%	77.2%	101%	90.9%	61.2	76.2%	88%	101%	86.4%	92.9%	69.1%	54.6%	78.3%	–
CC(C)c1[nH]nc2c(NCc3ccc(-c4ccccn4)cc3)nc(SCCN(C)C)nc12	-23.8% (active)	2.16% (active)	17%	-11.2% (active)	8% (active)	-15.9% (active)	-48.3% (active)	8.6% (active)	11.3%	-42% (active)	11.4	5.19% (active)	-52.2% (active)	1.25% (active)	-69.1% (active)	6.37% (active)	2.15% (active)	-43.5% (active)	-4.44% (active)	–
COc1ccc(C2CC(c3ccc(-c4ccccc4)cc3)=NN2c2ccc(S(N)(=O)=O)cc2)cc1 (stereo not drawn)	80.9%	74.9%	68.5%	90.8%	41.9%	35.6%	40.3%	47.3%	92.1%	83.8%	83.2	52.7%	95.8%	69.6%	73.3%	68%	86.5%	98.7%	82.7%	89.6%
CCOC(=O)Cn1nnc(-c2ccc(OCc3ccccc3F)cc2)n1	89%	103%	98.7%	87.1%	102%	75.5%	52.3%	90.8%	97.2%	103%	103	53%	36.9%	104%	79.9%	82.8%	91.7%	92.4%	87.5%	–
CN(C)c1ccc2c(c1)OC(N)=C(C#N)C2c1ccc2c(c1)CCO2 (stereo not drawn)	35.5%	48.9%	51.4%	36.3%	9.76% (active)	58.8%	-6.52% (active)	21.9%	34.8%	-26% (active)	26.7	17%	87.5%	21.7%	23.5%	47.7%	-3.28% (active)	-0.663% (active)	58%	–
O=S(=O)(NC1c2ccccc2Oc2ccccc21)c1cc(Cl)ccc1Cl	97.6%	83.4%	90%	89.4%	105%	60.2%	29.5%	97.1%	84.6%	98.9%	113	89.8%	102%	97.4%	93.1%	99.1%	101%	98.2%	102%	–
COc1cc(C)c2sc3ccccc3c(=O)c2c1NCCN(C)C	76.3%	74%	90.6%	67.7%	22.2%	19.1%	80.1%	28.8%	65.9%	16.1%	77.1	-1.18% (active)	38.9%	27.9%	59.3%	61.3%	53.6%	66.7%	-22.8% (active)	24%
COc1cc(Cl)cc(-c2nn(-c3cccc(NC(=O)Nc4cccc(C(F)(F)F)c4)c3)cc2-c2ccncc2)c1	-5.1% (active)	3.94% (active)	26.2%	15.5%	-6.11% (active)	-27.3% (active)	-18.6% (active)	8.08% (active)	13.2%	-31.2% (active)	15.9	7.61% (active)	-16.6% (active)	-9.21% (active)	11.8%	27.9%	-7.87% (active)	17%	-11.7% (active)	9.99% (active)
C=CCN1C(=O)/C(=C\c2ccc3c(c2)CCC3)SC1=S	90.3%	96.7%	106%	76.3%	107%	91.5%	-22.1% (active)	105%	104%	109%	106	103%	93.7%	98.8%	101%	102%	95.2%	95.5%	110%	–
COc1cc(OC)cc(-c2ccc(-c3ccc(C(=N)N)cn3)o2)c1	61.6%	60.7%	2.03% (active)	6.78% (active)	-76.6% (active)	-21.8% (active)	-50.7% (active)	4.73% (active)	-40.2% (active)	-56.9% (active)	21.6	-59.9% (active)	-79.9% (active)	-83.2% (active)	-69.9% (active)	-20.3% (active)	-70.5% (active)	-69.1% (active)	-80.6% (active)	–
